Consider 33 compounds from ChEMBL document CHEMBL3433997, “St. Jude Leishmania screening dataset” (2016).

SMILES strings stand for the structures.

Common to all, as to type: functional
Test [1] concerns the target Solute carrier family 2, facilitated glucose transporter member 1 (Homo sapiens) (UniProt P11166). Description: ST_JUDE_LEISH: Cytotoxicity at 2uM final concentration against transgenic Leishmania Mexicana promastigotes LmGLUT1 that are glucose transport deficient and complemented with the human glucose transporter GLUT1. Activity is measured by DNA content using SYBR green in vitro.

Test [2] deals with Hexose transporter 1 (Plasmodium falciparum) (UniProt O97467). Description: ST_JUDE_LEISH: Cytotoxicity at 2uM final concentration against transgenic Leishmania Mexicana promastigotes LmPfHT that are glucose transport deficient and complemented with the Plasmodium falciparum hexose transporter. Activity is measured by DNA content using SYBR green in vitro.
Test [3] has as its target Glucose transporter (Leishmania mexicana) (UniProt O61059). The test can be described thus: ST_JUDE_LEISH: Cytotoxicity at 2uM final concentration against transgenic Leishmania Mexicana promastigotes LmGT2 that are glucose transport deficient and complemented with the L. Mexicana glucose transporter 2. Activity is measured by DNA content using SYBR green in vitro.

Chain of Solute carrier family 2, facilitated glucose transporter member 1 (Homo sapiens) (P11166 whole entry): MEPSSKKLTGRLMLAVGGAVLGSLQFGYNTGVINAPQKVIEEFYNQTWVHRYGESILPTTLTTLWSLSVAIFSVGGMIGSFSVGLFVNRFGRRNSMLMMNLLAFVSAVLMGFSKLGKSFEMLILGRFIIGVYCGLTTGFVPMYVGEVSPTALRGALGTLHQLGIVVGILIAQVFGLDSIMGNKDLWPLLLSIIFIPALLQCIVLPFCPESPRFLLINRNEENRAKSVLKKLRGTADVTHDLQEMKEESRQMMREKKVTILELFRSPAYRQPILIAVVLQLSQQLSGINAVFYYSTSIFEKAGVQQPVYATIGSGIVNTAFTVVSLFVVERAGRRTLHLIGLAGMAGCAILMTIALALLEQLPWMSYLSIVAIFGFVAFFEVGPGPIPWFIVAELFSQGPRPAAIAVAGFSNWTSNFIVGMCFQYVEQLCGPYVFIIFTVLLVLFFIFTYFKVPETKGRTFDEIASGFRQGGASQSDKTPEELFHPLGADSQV

In general, inhibition refers to the relative decrease from the control value, in per cent. `CCCNc1ccc2nccc(CCN3CCC(NCc4ccc5c(c4)NC(=O)CS5)CC3)c2n1`: the results for the inhibition in test [1], in test [2] and in test [3] were 0.84%, 3.1% and 2.43%, respectively.
Consider `COc1ccc(Nc2nc(NC3CCN(Cc4ccccc4)CC3)cc(-c3ccncc3)n2)cc1`, for which the inhibition in test [1] was -0.03%; in test [2], -0.17%; in test [3] it was 0.86%.
Regarding `CCCC(C)NC(=O)/C=C/c1ccccc1-c1cccc(OC)c1` (stereo not given), the inhibition in test [1] was -0.91%; in test [2], -0.01%.
On to `O=C(/C=C/c1ccc(Cl)c(Cl)c1)NCC[C@@H]1C[C@H]1CCN1CCC(c2c[nH]c3ccccc23)CC1`, for which the inhibition is 9.6% in test [1], 8.4% in test [2] and 6.24% in test [3].
Take `COc1ccc2nccc(NC(=O)N3CCC(NCc4cc5ccccc5[nH]4)CC3)c2n1`: the inhibition stood at 13.2% in test [1], 16.9% in test [2] and 2.89% in test [3].
Consider `CCCN(CCC)CCCCC(C)Nc1c2ccc(Cl)cc2nc2ccc(OC)cc12` (stereo not given), for which the results for the inhibition in test [1], in test [2] and in test [3] were 8.02%, 8.65% and 9.34%, respectively.
As to `O=c1cc(NCCCNCc2ccc3c(c2)OC(F)(F)O3)[nH]c2ccccc12`, the values for the inhibition in test [1], in test [2] and in test [3] were -0.44%, 0.16% and -1.35%, respectively.
Taken in the same sequence, the figures for `CN1CCN(Cc2c(O)ccc3c(=O)c(Oc4ccc(C(C)(C)C)cc4)c(C(F)(F)F)oc23)CC1` were 70.7%, 74.1% and 46.6%.
For `Cc1ccc(NC(=O)N2CCCN(CCCCCNC(=O)/C=C/c3ccc(Cl)c(Cl)c3)CC2)cc1C`, the inhibition in test [1] is -0.69%; in test [2] it was -1.17%.
Regarding `O=[N+]([O-])c1ccc(N2CCCN(C(=S)Nc3ccc(F)cc3Br)CC2)nc1`, the inhibition in test [1] is 1.6%; in test [2], -0.77%; in test [3], 1.29%.
Turning to `CCCC(CNCc1cccc(OCC)c1)CNc1cc(=O)c2ccccc2[nH]1` (stereo not given), the inhibition in test [1] is -0.5%; in test [2], -0.45%.
Taken in the same sequence, the figures for `CC(C)c1ccc(CN2CCC(CNC(=O)c3cc(-c4cccc(F)c4)cs3)C2)cc1` (stereo not given) were 0.2% and -1.08%.
For the compound `O=C(Nc1ccc([N+](=O)[O-])cc1Cl)c1cc(Br)cc(Cc2ccccc2)c1O`, the results for the inhibition in test [1], in test [2] and in test [3] were 3.27%, 3.32% and 2.81%, respectively.
The like results for `N#Cc1c(-c2ccccc2)cn2c1[nH]c(=O)c1ccccc12` were, in that order, -1.7%, 2.37% and 1.89%.
The like results for `Cc1ccc(S(=O)(=O)n2cc(-c3ccnc(N)c3)c3cc(Br)cnc32)cc1` were, in that order, 4.4%, 4.2% and 1.4%.
As for `O=C(Nc1ccc(-c2ccc(-c3nc4ccccc4[nH]3)s2)cc1)Nc1ccc(Cl)c(Cl)c1`, the inhibition in test [1] is 9.56%; in test [2], 8.71%; in test [3], 11.2%.
Take `Cc1noc(-c2ccc3c(c2)CCN(CCC2CCC(NC(=O)/C=C/c4ccc(F)cc4)CC2)CC3)n1` (stereo not given): the inhibition is 0.93% in test [1], -1.07% in test [2] and -0.23% in test [3].
Taken in the same sequence, the figures for `CCCN1CCC(NCc2cn(C)nc2-c2ccc(Oc3ccccc3)cc2)CC1` were 10.8%, 11% and 11.5%.
`COc1ccc2nccc([C@@H](O)CN3CCC(NC(=O)Cc4cccc5c(Br)cccc45)CC3)c2c1`: the inhibition in test [1] came out at 14.1%; in test [2], 9.54%; in test [3] it was 10.9%.
Turning to `O=[N+]([O-])c1ccc(-n2nc(-c3cccnc3)n(Cc3ccco3)c2=S)c(Cl)c1`, the inhibition is 1.31% in test [1] and -1.09% in test [2].
In the case of `Cc1cccc2nc(-c3ccc(-c4ccc(CN5CCCCC5)cc4)s3)[nH]c12`, the inhibition turned out to be 4.61% in test [1], 2.36% in test [2] and 3.32% in test [3].
Regarding `Cc1cc(N[C@@H](Cc2ccccc2)C(=O)NCCc2ccccc2)nc(NCC2CCCCC2)n1`, the inhibition in test [1] is 2.97%; in test [2], 3.86%; in test [3], 1.29%.
For `CCCOc1ccccc1C(=O)Nc1nonc1-c1ccc(OCC)c(OCC)c1`, the inhibition in test [1] stood at 0.74%; in test [2], 0.51%; in test [3] it was 0.93%.
Taken in the same sequence, the figures for `Cc1ccc(-n2c(C)nc3c(Nc4ccc(-c5ccncc5)cc4)ncnc32)c(C)c1` were 91.7%, 95.1% and 81%.
Regarding `Cc1ccnc(NC(=O)c2cc(-c3cccc([N+](=O)[O-])c3)nc3onc(C)c23)c1`, the inhibition in test [1] was 6.8%; in test [2], 7.59%; in test [3], 4.35%.
On to `COc1ccccc1N1CCN(C(C(=O)NCc2ccc3c(c2)OCO3)c2ccc(C)cc2)CC1` (stereo not given), for which the inhibition in test [1] is -0.94%; in test [2] it was -0.2%.
`c1ccc(CNCc2ccc(-c3ccc(-c4nc5ccccc5[nH]4)cc3)cc2)cc1`: the inhibition in test [1] worked out at 20.4%; in test [2], 12.9%; in test [3], 10%.
On to `COc1ccc(CCn2c(C3CCCCC3)nc3oc4ccccc4c(=O)c3c2=O)cc1`, for which the inhibition was 3% in test [1], 5.28% in test [2] and -0.12% in test [3].
With `CCN(CC)CCCN(C(=O)Nc1cc(F)cc(F)c1)c1nc(-c2ccc(F)cc2)cs1`, the inhibition in test [1] is 1.8%; in test [2], -0.11%; in test [3], 1.69%.
The like results for `O=C([C@H]1CCCCN1c1ccc([N+](=O)[O-])c2ccccc12)N1CCN(c2ncccn2)CC1` were, in that order, 2.02%, 3.05% and 2.64%.
Turning to `O=C(Nc1cccc(CN2CCCN(Cc3cccc(O)c3)CC2)c1)c1cc2ccccc2s1`, the inhibition was -0.14% in test [1] and -0.1% in test [2].
Consider `O=C(NCC(=O)N1CCC[C@H]1C(=O)O)[C@@H](Cc1ccccc1)NC(=O)[C@@H]1CCCN1C(=O)CCCc1ccc(O)cc1`, for which the inhibition in test [1] is -2.68%.
For `CCC(=O)OC(CCN(CC)CC)(c1ccccc1)c1ccccc1`, the inhibition in test [1] stood at 1.98%; in test [2] it was 1.16%; in test [3], 1.58%.
